Key:
Assay in all cases: DAPPL (digital affinity profiling via proximity ligation, sequencing); 10 mM Tris-HCl pH 7.5, 50 mM NaCl, 1 mM DTT, 4% glycerol, room temperature, 30 min; GST-TFs on glutathione beads, 16-mer random dsDNA library, 0.1% formaldehyde crosslink after washing; high values mean tight binding
FEV = target: T1, FEV (Homo sapiens, UniProt Q99581 1-238); conditions: protein: recombinant; tags: N-terminal GST; dsDNA, one strand shown
T1 sequence: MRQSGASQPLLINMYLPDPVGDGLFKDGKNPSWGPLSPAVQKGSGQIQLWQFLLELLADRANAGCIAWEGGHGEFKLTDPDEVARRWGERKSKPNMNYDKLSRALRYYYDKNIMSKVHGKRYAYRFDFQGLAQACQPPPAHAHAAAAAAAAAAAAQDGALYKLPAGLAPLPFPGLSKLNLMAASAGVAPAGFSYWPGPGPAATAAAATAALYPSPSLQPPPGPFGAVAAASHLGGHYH
Procedure, shortened: (§1)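 Sequencing on an Illumina NextSeq500 followed washing, crosslinking with 0.1% formaldehyde, proximity ligation (BsaI/T4 ligase, 1 h, 37 °C) and PCR amplification of pools that had been incubated for 30 min at room temperature with 200 nmole of a random double-stranded 16-mer DNA library in Tris/NaCl/DTT/glycerol buffer. Each pool held DNA-barcoded human transcription factors, expressed in yeast as GST fusions and captured on glutathione beads, plus a tag-only sample. Binding signal is a hexamer's read frequency for a factor divided by its frequency in the tag-only sample.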

ETV5 = ETV5 (Homo sapiens, UniProt P41161 1-510); conditions: protein: recombinant; tags: N-terminal GST; dsDNA, one strand shown
Procedure, shortened: as §1

HSF1 = HSF1 (Homo sapiens, UniProt Q00613 1-529); conditions: protein: recombinant; tags: N-terminal GST; chain copies: 3; dsDNA, one strand shown
Procedure, shortened: as §1

SPIC = target: T2, SPIC (Homo sapiens, UniProt Q8N5J4 1-248); conditions: protein: recombinant; tags: N-terminal GST; dsDNA, one strand shown
T2 sequence: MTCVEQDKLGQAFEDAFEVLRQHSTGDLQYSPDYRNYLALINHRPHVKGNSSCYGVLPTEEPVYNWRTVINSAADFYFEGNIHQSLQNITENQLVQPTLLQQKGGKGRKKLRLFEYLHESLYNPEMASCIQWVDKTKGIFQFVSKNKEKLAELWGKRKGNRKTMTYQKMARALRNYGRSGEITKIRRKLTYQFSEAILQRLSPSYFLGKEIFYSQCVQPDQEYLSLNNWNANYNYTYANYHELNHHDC
Procedure, shortened: as §1

ELF4 = ELF4 (Homo sapiens, UniProt Q99607 1-663); conditions: protein: recombinant; tags: N-terminal GST; dsDNA, one strand shown
Procedure, shortened: as §1

ELK4 = target: T3, ELK4 (Homo sapiens, UniProt P28324-2 1-405); conditions: protein: recombinant; tags: N-terminal GST; dsDNA, one strand shown
T3 sequence: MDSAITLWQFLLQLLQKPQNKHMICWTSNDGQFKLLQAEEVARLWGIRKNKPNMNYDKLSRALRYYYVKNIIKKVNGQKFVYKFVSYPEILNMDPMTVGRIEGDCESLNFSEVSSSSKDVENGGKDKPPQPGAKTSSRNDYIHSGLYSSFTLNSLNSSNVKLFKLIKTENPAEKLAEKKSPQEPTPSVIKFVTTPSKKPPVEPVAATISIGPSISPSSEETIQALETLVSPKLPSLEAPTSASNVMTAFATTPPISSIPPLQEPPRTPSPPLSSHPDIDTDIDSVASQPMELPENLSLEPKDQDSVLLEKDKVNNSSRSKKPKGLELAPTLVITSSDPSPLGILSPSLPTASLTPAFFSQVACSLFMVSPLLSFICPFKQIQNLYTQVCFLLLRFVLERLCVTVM
Procedure, shortened: as §1

ETV2 = target: T4, ETV2 (Homo sapiens, UniProt O00321 1-342); conditions: protein: recombinant; tags: N-terminal GST; dsDNA, one strand shown
T4 sequence: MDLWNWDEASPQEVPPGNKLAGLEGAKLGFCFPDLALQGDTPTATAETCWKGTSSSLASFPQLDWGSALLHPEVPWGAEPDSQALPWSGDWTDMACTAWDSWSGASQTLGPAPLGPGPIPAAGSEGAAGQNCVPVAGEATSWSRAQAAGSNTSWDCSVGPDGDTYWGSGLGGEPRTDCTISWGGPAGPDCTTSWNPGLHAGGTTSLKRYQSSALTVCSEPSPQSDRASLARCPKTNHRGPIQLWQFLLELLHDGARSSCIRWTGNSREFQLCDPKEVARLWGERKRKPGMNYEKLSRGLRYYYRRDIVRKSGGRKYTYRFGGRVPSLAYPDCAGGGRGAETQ
Procedure, shortened: as §1

ELF3 = target: T5, ELF3 (Homo sapiens, UniProt P78545 1-371); conditions: protein: recombinant; tags: N-terminal GST; dsDNA, one strand shown
T5 sequence: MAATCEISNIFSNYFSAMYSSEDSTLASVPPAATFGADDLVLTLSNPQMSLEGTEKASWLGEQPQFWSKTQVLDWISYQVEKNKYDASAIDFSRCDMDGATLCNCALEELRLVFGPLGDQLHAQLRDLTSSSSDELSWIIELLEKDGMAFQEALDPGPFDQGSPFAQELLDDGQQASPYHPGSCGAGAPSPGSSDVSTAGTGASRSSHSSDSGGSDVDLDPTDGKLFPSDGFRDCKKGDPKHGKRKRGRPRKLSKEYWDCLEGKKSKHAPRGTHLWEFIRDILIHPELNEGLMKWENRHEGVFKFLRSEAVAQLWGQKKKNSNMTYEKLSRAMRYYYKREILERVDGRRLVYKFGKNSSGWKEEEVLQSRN
Procedure, shortened: as §1

CRX = CRX (Homo sapiens, UniProt O43186 1-299); conditions: protein: recombinant; tags: N-terminal GST; dsDNA, one strand shown
Procedure, shortened: as §1

ETV1 = ETV1 (Homo sapiens, UniProt P50549 1-477); conditions: protein: recombinant; tags: N-terminal GST; dsDNA, one strand shown
Procedure, shortened: as §1

ERF = target: T6, ERF (Homo sapiens, UniProt P50548 1-548); conditions: protein: recombinant; tags: N-terminal GST; dsDNA, one strand shown
T6 sequence: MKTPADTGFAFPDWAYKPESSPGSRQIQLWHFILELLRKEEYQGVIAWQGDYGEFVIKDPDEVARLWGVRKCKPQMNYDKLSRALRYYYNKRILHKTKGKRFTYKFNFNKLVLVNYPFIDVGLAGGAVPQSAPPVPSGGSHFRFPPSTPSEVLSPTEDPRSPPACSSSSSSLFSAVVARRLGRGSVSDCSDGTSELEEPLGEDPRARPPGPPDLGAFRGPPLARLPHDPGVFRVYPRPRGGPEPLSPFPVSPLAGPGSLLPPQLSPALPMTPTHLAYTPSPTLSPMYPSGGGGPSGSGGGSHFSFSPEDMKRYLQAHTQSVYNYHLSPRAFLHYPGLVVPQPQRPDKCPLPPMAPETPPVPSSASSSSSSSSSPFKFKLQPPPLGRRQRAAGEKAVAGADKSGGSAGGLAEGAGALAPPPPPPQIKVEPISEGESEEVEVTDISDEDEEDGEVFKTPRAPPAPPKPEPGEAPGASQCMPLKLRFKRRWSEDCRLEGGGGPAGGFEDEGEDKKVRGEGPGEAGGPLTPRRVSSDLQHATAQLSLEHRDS
Procedure, shortened: as §1

ETV3L = target: T7, ETV3L (Homo sapiens, UniProt Q6ZN32 1-361); conditions: protein: recombinant; tags: N-terminal GST; dsDNA, one strand shown
T7 sequence: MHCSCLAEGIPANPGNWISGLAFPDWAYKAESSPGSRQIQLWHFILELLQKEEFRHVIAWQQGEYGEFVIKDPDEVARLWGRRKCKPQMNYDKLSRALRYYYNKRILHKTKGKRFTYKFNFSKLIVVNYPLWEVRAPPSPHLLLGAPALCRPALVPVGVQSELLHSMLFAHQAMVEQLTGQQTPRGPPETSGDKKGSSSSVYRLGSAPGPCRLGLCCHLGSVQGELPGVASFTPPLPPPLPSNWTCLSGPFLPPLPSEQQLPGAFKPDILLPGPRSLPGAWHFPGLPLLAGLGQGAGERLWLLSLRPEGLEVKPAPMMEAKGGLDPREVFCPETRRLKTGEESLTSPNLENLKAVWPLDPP
Procedure, shortened: as §1

ETS2 = target: T8, ETS2 (Homo sapiens, UniProt P15036 1-469); conditions: protein: recombinant; tags: N-terminal GST; dsDNA, one strand shown
T8 sequence: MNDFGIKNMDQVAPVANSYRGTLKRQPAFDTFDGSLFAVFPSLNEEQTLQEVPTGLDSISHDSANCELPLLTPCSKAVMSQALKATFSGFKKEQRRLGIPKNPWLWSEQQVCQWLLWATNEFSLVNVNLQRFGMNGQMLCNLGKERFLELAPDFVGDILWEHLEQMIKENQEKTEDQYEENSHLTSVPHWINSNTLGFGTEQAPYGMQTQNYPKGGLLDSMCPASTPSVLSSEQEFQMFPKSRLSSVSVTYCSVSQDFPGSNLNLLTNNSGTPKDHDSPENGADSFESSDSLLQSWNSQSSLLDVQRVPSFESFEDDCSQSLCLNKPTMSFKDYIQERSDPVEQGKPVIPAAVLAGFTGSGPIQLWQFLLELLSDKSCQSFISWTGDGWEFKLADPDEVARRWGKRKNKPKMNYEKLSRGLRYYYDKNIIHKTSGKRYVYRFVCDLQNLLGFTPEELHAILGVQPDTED
Procedure, shortened: as §1

SPDEF = target: T9, SPDEF (Homo sapiens, UniProt O95238 1-335); conditions: protein: recombinant; tags: N-terminal GST; dsDNA, one strand shown
T9 sequence: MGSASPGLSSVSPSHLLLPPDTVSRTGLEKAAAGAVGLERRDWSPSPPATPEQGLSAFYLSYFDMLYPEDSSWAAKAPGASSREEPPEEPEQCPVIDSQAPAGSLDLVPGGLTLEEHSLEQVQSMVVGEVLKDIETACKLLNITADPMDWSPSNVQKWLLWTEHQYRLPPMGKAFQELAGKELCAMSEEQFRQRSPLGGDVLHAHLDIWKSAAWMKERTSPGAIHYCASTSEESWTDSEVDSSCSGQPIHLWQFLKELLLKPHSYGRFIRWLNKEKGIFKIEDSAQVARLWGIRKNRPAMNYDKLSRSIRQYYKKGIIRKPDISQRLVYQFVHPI
Procedure, shortened: as §1

ETV7 = target: T10, ETV7 (Homo sapiens, UniProt Q9Y603 1-341); conditions: protein: recombinant; tags: N-terminal GST; dsDNA, one strand shown
T10 sequence: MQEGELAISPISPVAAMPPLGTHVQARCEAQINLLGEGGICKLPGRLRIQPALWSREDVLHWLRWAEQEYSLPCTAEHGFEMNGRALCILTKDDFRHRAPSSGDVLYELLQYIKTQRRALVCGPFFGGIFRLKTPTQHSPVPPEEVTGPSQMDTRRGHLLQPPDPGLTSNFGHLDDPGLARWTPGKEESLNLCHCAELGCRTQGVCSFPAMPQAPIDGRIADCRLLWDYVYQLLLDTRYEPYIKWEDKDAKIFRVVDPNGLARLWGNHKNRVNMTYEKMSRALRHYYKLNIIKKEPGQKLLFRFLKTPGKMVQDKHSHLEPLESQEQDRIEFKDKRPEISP
Procedure, shortened: as §1

ELF5 = target: T11, ELF5 (Homo sapiens, UniProt Q9UKW6-2 1-255); conditions: protein: recombinant; tags: N-terminal GST; dsDNA, one strand shown
T11 sequence: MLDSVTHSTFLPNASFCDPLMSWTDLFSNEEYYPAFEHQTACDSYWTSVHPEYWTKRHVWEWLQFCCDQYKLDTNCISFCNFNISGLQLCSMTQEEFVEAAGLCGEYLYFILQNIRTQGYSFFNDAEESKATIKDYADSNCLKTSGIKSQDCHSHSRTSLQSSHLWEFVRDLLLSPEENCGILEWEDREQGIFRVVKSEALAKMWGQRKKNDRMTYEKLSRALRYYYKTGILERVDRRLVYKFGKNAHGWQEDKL
Procedure, shortened: as §1

ETV3 = target: T12, ETV3 (Homo sapiens, UniProt P41162-2 1-143); conditions: protein: recombinant; tags: N-terminal GST; dsDNA, one strand shown
T12 sequence: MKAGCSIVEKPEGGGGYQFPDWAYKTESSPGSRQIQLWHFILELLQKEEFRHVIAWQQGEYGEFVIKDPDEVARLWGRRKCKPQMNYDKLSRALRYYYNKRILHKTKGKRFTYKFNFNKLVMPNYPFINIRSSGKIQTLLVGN
Procedure, shortened: as §1

ETV6 = ETV6 (Homo sapiens, UniProt P41212 1-452); conditions: protein: recombinant; tags: N-terminal GST; dsDNA, one strand shown
Procedure, shortened: as §1

Chain of ETV5 (P41161 whole entry): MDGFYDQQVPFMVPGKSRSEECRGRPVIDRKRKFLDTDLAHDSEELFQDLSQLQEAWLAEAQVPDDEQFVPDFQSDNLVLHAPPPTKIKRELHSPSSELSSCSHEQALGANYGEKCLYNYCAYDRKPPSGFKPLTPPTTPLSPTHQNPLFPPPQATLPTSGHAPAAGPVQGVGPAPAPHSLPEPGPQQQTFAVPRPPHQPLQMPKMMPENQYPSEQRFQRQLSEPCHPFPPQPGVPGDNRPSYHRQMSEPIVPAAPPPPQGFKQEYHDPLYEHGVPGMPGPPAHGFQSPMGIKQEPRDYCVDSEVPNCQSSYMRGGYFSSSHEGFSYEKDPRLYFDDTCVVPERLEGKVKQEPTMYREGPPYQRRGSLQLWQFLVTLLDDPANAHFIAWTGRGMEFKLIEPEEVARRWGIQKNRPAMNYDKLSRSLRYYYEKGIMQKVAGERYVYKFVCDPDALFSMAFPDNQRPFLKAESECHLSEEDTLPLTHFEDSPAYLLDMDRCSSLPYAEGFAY
Chain of ETV1 (P50549 whole entry): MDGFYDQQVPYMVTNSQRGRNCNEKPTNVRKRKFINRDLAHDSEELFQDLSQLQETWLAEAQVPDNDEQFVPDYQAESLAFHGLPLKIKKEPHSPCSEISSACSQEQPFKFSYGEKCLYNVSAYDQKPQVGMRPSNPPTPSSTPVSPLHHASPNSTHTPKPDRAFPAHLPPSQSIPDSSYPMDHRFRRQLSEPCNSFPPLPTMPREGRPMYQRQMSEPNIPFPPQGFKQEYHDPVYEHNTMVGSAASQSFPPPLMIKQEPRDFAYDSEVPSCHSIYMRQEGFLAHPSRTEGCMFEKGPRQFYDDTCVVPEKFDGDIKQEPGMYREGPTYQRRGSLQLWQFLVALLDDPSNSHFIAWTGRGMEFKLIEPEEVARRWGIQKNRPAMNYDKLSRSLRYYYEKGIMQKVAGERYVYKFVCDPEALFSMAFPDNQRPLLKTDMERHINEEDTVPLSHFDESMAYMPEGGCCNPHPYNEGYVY
Chain of ETV6 (P41212 whole entry): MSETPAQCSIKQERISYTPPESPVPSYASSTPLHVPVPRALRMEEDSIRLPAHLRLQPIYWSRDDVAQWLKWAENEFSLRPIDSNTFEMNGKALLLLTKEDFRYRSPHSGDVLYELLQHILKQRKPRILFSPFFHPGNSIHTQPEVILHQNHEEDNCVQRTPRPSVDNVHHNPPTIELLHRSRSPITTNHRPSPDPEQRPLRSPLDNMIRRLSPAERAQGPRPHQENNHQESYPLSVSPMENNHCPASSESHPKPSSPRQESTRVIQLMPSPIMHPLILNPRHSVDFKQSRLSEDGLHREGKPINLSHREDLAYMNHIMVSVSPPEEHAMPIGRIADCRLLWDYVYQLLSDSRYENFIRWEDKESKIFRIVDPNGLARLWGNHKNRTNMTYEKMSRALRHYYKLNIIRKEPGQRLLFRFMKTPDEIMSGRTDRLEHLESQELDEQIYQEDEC
Chain of CRX (O43186 whole entry): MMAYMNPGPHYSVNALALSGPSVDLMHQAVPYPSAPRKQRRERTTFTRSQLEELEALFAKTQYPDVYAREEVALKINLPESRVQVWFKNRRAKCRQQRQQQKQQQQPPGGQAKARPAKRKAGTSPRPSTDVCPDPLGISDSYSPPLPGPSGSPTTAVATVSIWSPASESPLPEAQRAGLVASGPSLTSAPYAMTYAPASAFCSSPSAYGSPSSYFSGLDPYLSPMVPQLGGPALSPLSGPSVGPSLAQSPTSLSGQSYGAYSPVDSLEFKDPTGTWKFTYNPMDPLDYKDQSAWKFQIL
Chain of ELF4 (Q99607 whole entry): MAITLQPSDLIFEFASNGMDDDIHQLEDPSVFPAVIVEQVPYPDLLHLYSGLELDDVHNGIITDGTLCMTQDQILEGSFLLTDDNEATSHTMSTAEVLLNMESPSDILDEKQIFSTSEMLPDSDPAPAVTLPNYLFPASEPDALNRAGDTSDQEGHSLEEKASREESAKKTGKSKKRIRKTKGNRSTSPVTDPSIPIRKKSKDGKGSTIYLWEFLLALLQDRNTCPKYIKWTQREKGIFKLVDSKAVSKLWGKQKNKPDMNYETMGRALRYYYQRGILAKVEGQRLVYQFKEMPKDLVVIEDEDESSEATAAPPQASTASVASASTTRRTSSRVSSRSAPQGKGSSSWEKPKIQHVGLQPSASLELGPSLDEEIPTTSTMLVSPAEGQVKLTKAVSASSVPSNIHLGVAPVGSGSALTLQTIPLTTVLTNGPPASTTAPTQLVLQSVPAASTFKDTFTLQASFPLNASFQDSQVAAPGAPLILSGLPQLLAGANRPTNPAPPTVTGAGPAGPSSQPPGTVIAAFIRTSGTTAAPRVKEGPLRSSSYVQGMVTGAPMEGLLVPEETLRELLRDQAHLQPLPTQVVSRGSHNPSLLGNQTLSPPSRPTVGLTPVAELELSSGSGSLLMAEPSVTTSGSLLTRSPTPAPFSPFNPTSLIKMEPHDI
Chain of HSF1 (Q00613 whole entry): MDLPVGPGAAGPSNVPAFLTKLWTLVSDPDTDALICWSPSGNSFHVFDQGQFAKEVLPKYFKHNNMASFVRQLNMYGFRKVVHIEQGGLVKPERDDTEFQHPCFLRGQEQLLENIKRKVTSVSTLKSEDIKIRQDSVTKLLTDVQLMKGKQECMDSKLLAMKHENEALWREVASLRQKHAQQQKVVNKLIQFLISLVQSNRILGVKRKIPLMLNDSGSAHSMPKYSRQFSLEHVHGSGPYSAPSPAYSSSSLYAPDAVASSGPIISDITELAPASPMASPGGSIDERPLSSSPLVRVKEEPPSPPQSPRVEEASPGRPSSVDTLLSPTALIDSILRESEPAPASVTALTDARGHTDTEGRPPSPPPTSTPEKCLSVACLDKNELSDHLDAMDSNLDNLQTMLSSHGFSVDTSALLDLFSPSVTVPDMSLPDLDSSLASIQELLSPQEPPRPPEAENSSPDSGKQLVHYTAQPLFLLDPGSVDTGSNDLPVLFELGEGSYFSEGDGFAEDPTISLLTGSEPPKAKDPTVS

CTCAAC
binding signal (FEV): 1.32 fold enrichment (6-mer frequency, TF over GST control) | binding signal (ETV5): 1.3 fold enrichment (6-mer frequency, TF over GST control) | binding signal (HSF1): 1.1 fold enrichment (6-mer frequency, TF over GST control) | binding signal (SPIC): 1.36 fold enrichment (6-mer frequency, TF over GST control) | binding signal (ELF4): 1.3 fold enrichment (6-mer frequency, TF over GST control) | binding signal (ELK4): 1.18 fold enrichment (6-mer frequency, TF over GST control) | binding signal (ETV2): 1.29 fold enrichment (6-mer frequency, TF over GST control) | binding signal (ELF3): 1.19 fold enrichment (6-mer frequency, TF over GST control) | binding signal (CRX): 1.13 fold enrichment (6-mer frequency, TF over GST control) | binding signal (ETV1): 1.24 fold enrichment (6-mer frequency, TF over GST control) | binding signal (ERF): 1.15 fold enrichment (6-mer frequency, TF over GST control) | binding signal (ETV3L): 1.41 fold enrichment (6-mer frequency, TF over GST control) | binding signal (ETS2): 1.27 fold enrichment (6-mer frequency, TF over GST control) | binding signal (SPDEF): 1.24 fold enrichment (6-mer frequency, TF over GST control) | binding signal (ETV7): 1.11 fold enrichment (6-mer frequency, TF over GST control) | binding signal (ELF5): 1.16 fold enrichment (6-mer frequency, TF over GST control) | binding signal (ETV3): 1.28 fold enrichment (6-mer frequency, TF over GST control) | binding signal (ETV6): 1.24 fold enrichment (6-mer frequency, TF over GST control)
